Drawing on the supplement of paper PMC9950053, this text covers combined optomotor response for one molecule.

Structures can show the parent of a compound that is named as a salt.

This experiment concerns Danio rerio larvae (5 dpf). As to the kind of experiment: combined optomotor response (time in upper well half, down vs up moving lines, periods 7-14) minus DMSO control (percentage points); higher = stronger optomotor response than DMSO larvae. The note with it: 10 µM; exposure time: 3 h pre-incubation + 3 h imaging. As for the experimental part:
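Wild-type 5 dpf zebrafish larvae (n=48 per drug, 96-well plates, 28.5 °C) were exposed to Tocris FDA-approved library compounds at 10 µM (0.1% DMSO) for 3 h before and 3 h during imaging. Images were taken every 6 s during visual and acoustic stimuli, and larvae were tracked with Z-LaP Tracker. Each measure is the treated-group mean minus the DMSO control mean (n=844), in percentage points. This mapping covers compounds with 5-character plate codes.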
`COc1ccc(C(CN(C)C)C2(O)CCCCC2)cc1` (stereo unspecified) [Venlafaxine hydrochloride]: the combined optomotor response is -1.24.
